From PubChem BioAssay (NCATS)
Records with an inconclusive call do not appear. Entries that show only a call come without a potency. Calls of active or inactive are those of the source. Calls come from the whole dose curve; as a rule, active = well fitted cell-killing curve with a large enough effect; inconclusive = small, poorly fitted or top-dose-only effect; inactive = no such curve, though single readings can be large or run the other way.

assay: qHTS of pediatric cancer cell lines to identify multiple opportunities for drug repurposing: Primary screen for A673 cells (AID 1347092); details: A673 Ewing sarcoma viability, CellTiter-Glo ATP luminescence, 48 h; series mostly up to 46 µM; note: nearly all actives have a fitted effect of over 45% in size
Excerpt: Drug repurposing or repositioning has been offered as a strategy for drug development in oncology programs. This approach has special potential for childhood cancers and other rare or orphan diseases, where the expected return on new drug development has been a disincentive to pharmaceuticals. […] In this project we exploit the poly-pharmacology of drugs to discover new indications via phenotypic screening of a panel of 19 well-characterized cell lines derived from solid tumors seen in children and adolescents. The goal is to identify approved drugs with previously unrecognized anticancer properties that has the potential to reveal new mechanisms and biological processes involved in carcinogenesis or drug resistance. We employed a titration-based paradigm (quantitative high-throughput screening or qHTS), where all compounds were tested at multiple concentrations for their effect on cell viability. Concentration-response curves (CRCs) were derived directly from the primary screen, and both potency and efficacy values were used to identify compounds with robust bioactivity profiles. We screened the NIH Chemical Genomics Center (NCGC) Pharmaceutical Collection (NPC) and Mechanism Interrogation Plate (MIPE) small molecule collections of approved and investigational compounds against these cell lines; and measured metabolically active cells after 48 hours of compound treatment as a proxy for cell viability. […] Assay Submitter: Nathalia J. Martinez, National Center for Advancing Translational Sciences, National Institutes of Health, Rockville, MD, USA; email: natalia.martinez@nih.gov. Shen, M et al. Quantitative high-throughput phenotypic screening of pediatric cancer cell lines identifies multiple opportunities for drug repurposing. Oncotarget 2017 Dec 19;9(4):4758-4772. PMID 29435139.
The cells were obtained from University of North Carolina (UNC), Pediatric Preclinical Testing Program (PPT), and Coriell Institute (CI). qHTS cell viability assay: Cells were assayed in growth media at a density of 500-1,000 cells/well. Five microliters of cells were dispensed into 1,536-well, white, solid-bottom, TC-treated plates (Greiner Bio One) using a multidrop dispenser and incubated at 37 degrees C, 5% CO2, under a humidified atmosphere for 5 hours. Twenty-three nanoliters of compounds and controls (neutral control DMSO or positive control bortezomib at final concentration of 2.3 uM) were subsequently transferred by Kalypsys pintool. For primary screens, the MIPE collection was tested at 11-point dilutions (final concentrations range from 0.78 nM to 46 µM) and the NPC collection at 8-point dilutions (final concentrations range from 0.59 nM to 46 µM). Compounds tested in follow-up screens were assayed at 11-point dilutions. Cells were incubated for 48 hours, followed by addition of 3 uL of CellTiter-Glo (Promega). After a 15min incubation at room temperature, samples were analyzed for luminescence intensity using a ViewLux High-throughput CCD imager equipped with clear filters.
Potency is the fitted concentration of half-maximal effect.

Compound	Potency
CCCCCCCCOc1ccc(C(=O)c2ccccc2)c(O)c1	inactive
CCCCCCCCCCCCCC(=O)OC(C)C	inactive
CCNC(=O)/C=C/c1cccc(Br)c1	inactive
O=C(O)C(Cc1cc(I)c(O)c(I)c1)c1ccccc1 (stereo not given)	inactive
CCOC(=O)Nc1ccc2c(c1)N(C(=O)CCN1CCOCC1)c1ccccc1S2	inactive
CN1CCN(c2cc3c(cc2F)c(=O)c(C(=O)O)cn3-c2ccc(F)cc2)CC1	inactive
Cc1ccccc1OCC(O)CO (stereo not given)	inactive
CCCc1ncc(C[n+]2ccccc2C)c(N)n1	inactive
O=C(O)CCC(=O)Nc1ccc(S(=O)(=O)Nc2nccs2)cc1	inactive
C[C@@H](O)[C@H]1C(=O)N2C(C(=O)O)=C([C@H]3CCCO3)S[C@H]12	inactive
CCC1NC(=O)c2cc(S(N)(=O)=O)c(Cl)cc2N1 (stereo not given)	inactive
O=C(NC1CCN(CCc2c[nH]c3ccccc23)CC1)c1ccccc1	inactive
CCc1cc(Cl)c(OC)c(C(=O)NC[C@@H]2CCCN2CC)c1O	inactive
COc1cc(O)c(C(=O)c2ccccc2)cc1S(=O)(=O)O	inactive
CNCCCCOc1ccccc1Cc1ccccc1	26.6 µM (active)
CCN(CC)CCNC(=O)c1cc(Br)c(N)cc1OC	inactive
Oc1ccccc1C=NCc1ccccc1	inactive
CC(C)(C)NC[C@H](O)COc1nsnc1N1CCOCC1	inactive
CCOC(=O)c1ccc(N)cc1	inactive
O=C1c2cccc3c2[C@H](CCC3)CN1[C@@H]1CN2CCC1CC2	inactive

Compound	Potency
NC(=O)c1ccccc1O	inactive
CCCCc1cc2ccccc2c(OCCN(C)C)n1	inactive
CC(C(=O)O)c1cccc(Oc2ccccc2)c1 (stereo not given)	inactive
FC1(F)C(F)(F)C(F)(F)C2(F)C(F)(F)C(F)(F)C(F)(F)C(F)(F)C2(F)C1(F)F (stereo not given)	inactive
C=C[C@H]1CN2CC[C@H]1C[C@@H]2[C@@H](O)c1ccnc2ccc(OC)cc12	inactive
Cn1c(=O)c2[nH]c(Br)nc2n(C)c1=O	inactive
OCc1ccccn1	inactive
Nc1nc(-c2ccccc2)c(Br)c(=O)[nH]1	inactive
O=C(O)C1(C(=O)O)CCC1.[NH2-].[NH2-].[Pt+2]	inactive
Cc1nc(-c2ccc(Cl)cc2)oc1COC(C)(C)C(=O)O	inactive
CC(=O)Nc1ccc(OC(=O)c2ccccc2OC(C)=O)cc1	inactive
C[N+]1(CC2COC(c3ccccc3)(C3CCCCC3)O2)CCCCC1 (stereo not given)	inactive
CC(=O)Nc1ccc(CC(=O)O)cc1	inactive
C[N+]12CCC(CC1)C(OC(=O)C(O)(c1ccccc1)c1ccccc1)C2 (stereo not given)	inactive
CCc1ccc(C(=O)C(C)CN2CCCCC2)cc1 (stereo not given)	inactive
COc1ccc(C(=O)c2ccccc2)c(O)c1	inactive
C#C[C@]1(O)CC[C@H]2[C@@H]3CCC4=CC(=O)CC[C@@H]4[C@H]3CC[C@@]21CC	inactive
CCN1CCCC(OC(=O)C(c2ccccc2)c2ccccc2)C1 (stereo not given)	inactive
O=C1C(CCS(=O)c2ccccc2)C(=O)N(c2ccccc2)N1c1ccccc1 (stereo not given)	inactive
CCOc1ccc(NC(C)=O)cc1	inactive
